APE1 inh: APE1 (human) endonuclease inhibition; Potency, µM (top dose mostly 65.8 µM), usual class: inhibitors; recombinant APE1, TAMRA/BHQ-2 abasic DNA cleavage fluorescence; hit rate 0.35% among 350,000; P27695; also: nearly all actives have a fitted effect of over 55% in size
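Readout is kinetic fluorescence (ex 525, em 598 nm) from cleavage of 50 nM TAMRA/BHQ-2 THF abasic duplex by 0.75 nM APE1, compound added 15 min beforehand at RT.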
BLM inh: inhibitors of human Bloom syndrome helicase BLM. P54132. recombinant BLM DNA unwinding, fluorescence dequenching. Potency, µM (titrated, usually from 56.1 µM), usual class: inhibitors. AID 2528. hit rate 0.2% among 350,000; also: nearly all actives have a fitted effect of over 35% in size
RECQ1 inh: inhibitors of human RECQ1 DNA helicase; AID 2549; hit rate 0.54% among 240,000; RECQ1 DNA unwinding, red fluorescence kinetic read; P46063; Potency, µM (highest dose often 57.3 µM), actives largely listed as inhibitors; also: nearly all actives have a fitted effect of over 30% in size
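50 nM RECQ1T1 preincubated 15 min with compound in Tris pH 8.0 buffer with MgCl2, DTT, Tween-20 and 2.5 ug/ml poly(dI-dC); started with 200 nM TAMRA/BHQ-2 forked duplex and 2 mM ATP. Unwinding read as fluorescence (525/598 nm), two reads 2 h apart.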
FEN1 inhibitor: human FEN1 inhibition. P39748. Potency, µM (top dose mostly 114 µM), usual class: inhibitors. Recombinant FEN1 flap cleavage, fluorescence, 15 min. hit rate 0.35% among 390,000; also: nearly all actives have a fitted effect of over 65% in size
Target sequence (P39748 whole entry, looked up): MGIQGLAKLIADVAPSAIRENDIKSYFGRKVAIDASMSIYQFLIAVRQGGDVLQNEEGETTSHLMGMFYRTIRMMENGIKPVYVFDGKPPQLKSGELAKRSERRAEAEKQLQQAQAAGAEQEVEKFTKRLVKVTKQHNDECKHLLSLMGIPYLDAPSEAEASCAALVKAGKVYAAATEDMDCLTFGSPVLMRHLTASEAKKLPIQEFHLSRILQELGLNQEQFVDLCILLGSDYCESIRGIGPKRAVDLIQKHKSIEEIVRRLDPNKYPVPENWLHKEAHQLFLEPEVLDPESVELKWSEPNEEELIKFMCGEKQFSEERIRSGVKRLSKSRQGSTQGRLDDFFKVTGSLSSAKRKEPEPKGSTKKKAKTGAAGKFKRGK
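Concentration–response screening of FEN1 (10 nM): 15 min compound preincubation at room temperature, reaction started with 50 nM substrate and read at 0 and 15 min. Corrected, normalized data were fitted by a four-parameter Hill equation.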
GLS inhibitor: inhibitors of human glutaminase (GLS) | O94925 | AID 624170 | Potency, µM (highest dose often 45.5 µM), usual class: inhibitors | GLS enzymatic activity, qHTS titration | hit rate 0.21% among 410,000
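Read-out is an Amplex red fluorescence increase coupled through glutamate oxidase and HRP, measured before and after 30 min room-temperature incubation. hKGA is in 45 mM KH2PO4 (pH 8.2) with 0.02% Tween-20; glutamine added as 1mM solution.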
Tb PGK inh: blocks T. brucei phosphoglycerate kinase; PGK/GAPDH coupled, Kinase-Glo luminescence, 60 min; Potency, µM (series often up to 57.5 µM), actives largely listed as inhibitors; hit rate 0.043% among 380,000; also: nearly all actives have a fitted effect of over 60% in size
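Recombinant glycosomal PGK reaction used 1,3-bisphosphoglycerate generated in-well by GAPDH (100nM final) in 100mM TEA pH 7.6, 5mM MgCl2, 0.01% Tween-20. After 60 minutes at room temperature, ATP was read by Kinase-Glo Plus luminescence end-point.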
Of the large screens only hits and unclear results are named; the others gave an inactive call. Shown are actives, neighbours in structure and some others; about 0.86% of the full set was active somewhere. Calls follow the shape of the dose curve; as a rule, active = well fitted curve in the direction sought with a large enough effect; inconclusive = small, poorly fitted or top-dose-only effect, or another doubt; inactive = no such curve, though single readings can be large; an effect the other way counts as inactive or inconclusive.

CC(C)[C@H](NC(=O)C1CCC(CNC(=O)[C@@H]2CCCN2C(=O)OC(C)(C)C)CC1)C(=O)O (stereo partly specified)	none (no result: RECQ1 inh)
Cn1cnnc1SCC(=O)Nc1ncc([N+](=O)[O-])s1	APE1 inh 8.4µM, FEN1 inhibitor inconclusive, Tb PGK inh inconclusive (no result: BLM inh, RECQ1 inh)
CCN1C(=O)c2ccccc2C1Nc1cccc(OCCN2CCCCC2)c1 (stereo unspecified)	none (no result: APE1 inh, BLM inh, RECQ1 inh, FEN1 inhibitor, Tb PGK inh)
CC(C)[C@H](NS(=O)(=O)c1cccc(Cl)c1)C(=O)OCC(=O)NC(=O)CN1CCCC1=O	APE1 inh 13.4µM (no result: BLM inh, RECQ1 inh)
Cn1cc(/C=C/c2cc[n+](C)cc2)c2cc(Cl)ccc21	FEN1 inhibitor 50.1µM (no result: RECQ1 inh)
COc1cccc(C2=Nc3cccc4cccc(c34)N2)c1	FEN1 inhibitor inconclusive, GLS inhibitor 11µM
CC1=CC2(O)OCCN(CCO)C2=CC1=O (stereo unspecified)	APE1 inh inconclusive, BLM inh inconclusive, RECQ1 inh 25µM (no result: Tb PGK inh)
C=C[C@]1(C)C[C@@H](OC(=O)CO)[C@]2(C)C(C)CC[C@]3(CCC(=O)[C@H]32)[C@@H](C)[C@@H]1O (stereo partly specified)	none (no result: APE1 inh, BLM inh, RECQ1 inh, FEN1 inhibitor, Tb PGK inh)
COC(=O)CCC(=O)OC1(C)C(=O)C=C2C=C(c3ccsc3)OC=C2C1=O (stereo unspecified)	FEN1 inhibitor 32µM, GLS inhibitor 13µM
COc1cccc2c1C(=O)c1c(O)c3c(c(O)c1C2=O)C[C@@](O)(C(=O)CO)C[C@@H]3O[C@H]1C[C@H](N)[C@@H](O)[C@H](C)O1	FEN1 inhibitor inconclusive (no result: APE1 inh, BLM inh, RECQ1 inh)
Cc1csc(NC(=O)CSc2nncn2C)n1	none
O=C(NC1CC1)c1ccc2nc(-c3ccco3)c(-c3ccco3)nc2c1	FEN1 inhibitor 11µM (no result: APE1 inh, BLM inh, RECQ1 inh, GLS inhibitor, Tb PGK inh)
O=C1Nc2ccc(I)cc2C1=Cc1cc(Br)c(O)c(Br)c1	FEN1 inhibitor 35µM (no result: APE1 inh, BLM inh, RECQ1 inh, GLS inhibitor, Tb PGK inh)
CC1(OC(=O)c2ccco2)C(=O)C=C2C=C(c3ccsc3)OC=C2C1=O (stereo unspecified)	APE1 inh inconclusive (no result: FEN1 inhibitor, GLS inhibitor, Tb PGK inh)
O=C(CNC(=O)c1ccccc1Cl)N/N=C/c1ccc2c(c1)OCO2	none (no result: RECQ1 inh)
CC(C)(C)n1ncc2c(=O)n(Cc3ccc(C#N)cc3F)cnc21	none (no result: BLM inh, RECQ1 inh, GLS inhibitor, Tb PGK inh)
CN1/C(=C/c2cccc[n+]2CCO)Sc2ccccc21	none (no result: RECQ1 inh)
CCOC(=O)c1c2c3c(cccc3[nH]c1=O)C(=O)c1ccccc1-2	none
O=C(O)Cc1cccc(-c2cc(CCCCCCc3ccc(O[C@H]4O[C@H](CO)[C@@H](O)[C@H](O)[C@@H]4O)c(-c4cccc(CC(=O)O)c4)c3)ccc2O[C@H]2O[C@H](CO)[C@@H](O)[C@H](O)[C@@H]2O)c1	none (no result: APE1 inh, BLM inh, RECQ1 inh, FEN1 inhibitor, Tb PGK inh)
Clc1cccc(Cl)c1CNc1ccc(N2CCCC2)cc1	APE1 inh inconclusive, GLS inhibitor 7.1µM
NCCCCC(NC(=O)C1CCCN1C(=O)C1CSSCC(N)C(=O)NC(Cc2ccccc2)C(=O)NC(Cc2ccccc2)C(=O)NC(CCC(N)=O)C(=O)NC(CC(N)=O)C(=O)N1)C(=O)NCC(N)=O (stereo unspecified)	none (no result: APE1 inh, BLM inh, RECQ1 inh, FEN1 inhibitor, Tb PGK inh)
O=C(COc1ccccc1C(=O)Nc1ccccc1)Nc1ccc(-c2ccccc2)cc1	none (no result: APE1 inh, BLM inh, RECQ1 inh, GLS inhibitor, Tb PGK inh)
CO[C@@]1(NC(=O)CSC[C@@H](N)C(=O)O)C(=O)N2C(C(=O)O)=C(CSc3nnnn3C)CS[C@@H]21	none (no result: APE1 inh, BLM inh, RECQ1 inh, FEN1 inhibitor, Tb PGK inh)
Cc1cccc(-n2c(=S)[nH]c3sc4c(c3c2=O)CCc2ccccc2-4)c1	GLS inhibitor 10µM
CC1(O)C(=O)C=C2C=C(c3ccsc3)OC=C2C1=O (stereo unspecified)	none (no result: FEN1 inhibitor, GLS inhibitor, Tb PGK inh)
Cc1sc2cc3c(c(C(=O)c4ccccc4)[n+]2c1C)-c1cccc2cccc-3c12	FEN1 inhibitor 40µM
CCOc1ccc(C(=O)Nc2ccc3nc(Nc4cccc(C(F)(F)F)c4)cc(C)c3c2)cc1OCC	none (no result: APE1 inh, RECQ1 inh)
NC[C@@H]1CC[C@@H](N)[C@@H](O[C@H]2[C@H](O)[C@@H](O[C@H]3O[C@H](CO)[C@@H](O)[C@H](N)[C@H]3O)[C@H](N)C[C@@H]2N)O1	none (no result: BLM inh, RECQ1 inh, FEN1 inhibitor, GLS inhibitor, Tb PGK inh)

Compound activity as filed in PubChem.
